This note sets out measurements from ChEMBL document CHEMBL1961873, “Compounds: GSK PKIS; Assays: Nanosyn kinase panel” (2012).

Assay [1] concerns the target Ribosomal protein S6 kinase alpha-6 (Homo sapiens) (UniProt Q9UK32). The conditions noted are these: at 1 µM.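 Also: each value is a mean inhibition of RSK4 from a GSK PKIS panel screen.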
Assay [2] has as its target T1, Serine/threonine-protein kinase Sgk1 (Homo sapiens) (UniProt O00141).
T1 sequence (whole entry): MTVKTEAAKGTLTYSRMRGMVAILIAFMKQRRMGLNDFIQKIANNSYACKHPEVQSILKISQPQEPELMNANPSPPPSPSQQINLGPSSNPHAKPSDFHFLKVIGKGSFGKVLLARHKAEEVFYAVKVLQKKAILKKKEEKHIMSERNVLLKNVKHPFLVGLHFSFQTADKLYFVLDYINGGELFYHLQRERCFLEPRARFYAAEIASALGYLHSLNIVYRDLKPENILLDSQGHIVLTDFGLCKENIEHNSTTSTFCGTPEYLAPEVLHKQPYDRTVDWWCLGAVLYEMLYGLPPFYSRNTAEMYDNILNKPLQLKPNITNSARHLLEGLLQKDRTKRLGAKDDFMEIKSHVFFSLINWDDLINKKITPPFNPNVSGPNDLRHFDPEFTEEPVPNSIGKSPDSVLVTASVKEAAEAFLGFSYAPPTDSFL
The conditions noted are these: at 0.1 µM.

The target in assay [3] is T1, Serine/threonine-protein kinase Sgk1 (Homo sapiens). The conditions noted are these: at 1 µM.
Assay [4] concerns the target T2, Serine/threonine-protein kinase Sgk2 (Homo sapiens) (UniProt Q9HBY8).
T2 sequence (whole entry): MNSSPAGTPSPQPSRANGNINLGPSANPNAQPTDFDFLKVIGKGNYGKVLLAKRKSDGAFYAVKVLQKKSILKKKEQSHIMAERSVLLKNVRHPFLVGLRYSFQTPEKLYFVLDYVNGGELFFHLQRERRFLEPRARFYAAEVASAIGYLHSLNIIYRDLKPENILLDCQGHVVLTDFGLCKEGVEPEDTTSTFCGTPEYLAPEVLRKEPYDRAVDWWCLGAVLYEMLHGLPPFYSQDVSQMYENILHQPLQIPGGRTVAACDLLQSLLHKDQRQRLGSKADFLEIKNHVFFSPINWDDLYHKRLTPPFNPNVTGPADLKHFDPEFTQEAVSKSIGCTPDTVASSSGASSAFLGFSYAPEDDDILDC
The conditions noted are these: at 0.1 µM.

The target of assay [5] is T2, Serine/threonine-protein kinase Sgk2 (Homo sapiens). The conditions noted are these: at 1 µM.
Assay [6] deals with T3, Serine/threonine-protein kinase Sgk3 (Homo sapiens) (UniProt Q96BR1).
T3 sequence (whole entry): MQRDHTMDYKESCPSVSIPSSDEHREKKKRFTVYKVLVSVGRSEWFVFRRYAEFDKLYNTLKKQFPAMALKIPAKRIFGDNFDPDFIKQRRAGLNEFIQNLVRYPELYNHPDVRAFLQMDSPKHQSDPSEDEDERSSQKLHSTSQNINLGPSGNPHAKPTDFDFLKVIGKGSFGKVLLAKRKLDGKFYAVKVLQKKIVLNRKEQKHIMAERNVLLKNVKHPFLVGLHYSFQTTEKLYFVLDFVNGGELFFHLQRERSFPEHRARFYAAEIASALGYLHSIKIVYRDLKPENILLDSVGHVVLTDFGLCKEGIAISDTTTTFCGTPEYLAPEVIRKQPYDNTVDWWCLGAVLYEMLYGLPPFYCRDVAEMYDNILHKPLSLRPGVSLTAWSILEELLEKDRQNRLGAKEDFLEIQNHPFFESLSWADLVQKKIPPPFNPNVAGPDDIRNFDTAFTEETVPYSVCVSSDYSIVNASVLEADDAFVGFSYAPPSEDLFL
The conditions noted are these: at 0.1 µM.

Assay [7] concerns the target T3, Serine/threonine-protein kinase Sgk3 (Homo sapiens). The conditions noted are these: at 1 µM.
In assay [8] the target is 5'-AMP-activated protein kinase catalytic subunit alpha-1 (Homo sapiens) (UniProt Q13131). Conditions: at 0.1 µM.
Assay [9] has the same target. The conditions noted are these: at 1 µM.
For assay [10], the target named is 5'-AMP-activated protein kinase catalytic subunit alpha-2 (Homo sapiens) (UniProt P54646). The conditions noted are these: at 0.1 µM.
Assay [11] has the same target. The conditions noted are these: at 1 µM.
The target of assay [12] is T4, NUAK family SNF1-like kinase 1 (Homo sapiens) (UniProt O60285).
T4 sequence (whole entry): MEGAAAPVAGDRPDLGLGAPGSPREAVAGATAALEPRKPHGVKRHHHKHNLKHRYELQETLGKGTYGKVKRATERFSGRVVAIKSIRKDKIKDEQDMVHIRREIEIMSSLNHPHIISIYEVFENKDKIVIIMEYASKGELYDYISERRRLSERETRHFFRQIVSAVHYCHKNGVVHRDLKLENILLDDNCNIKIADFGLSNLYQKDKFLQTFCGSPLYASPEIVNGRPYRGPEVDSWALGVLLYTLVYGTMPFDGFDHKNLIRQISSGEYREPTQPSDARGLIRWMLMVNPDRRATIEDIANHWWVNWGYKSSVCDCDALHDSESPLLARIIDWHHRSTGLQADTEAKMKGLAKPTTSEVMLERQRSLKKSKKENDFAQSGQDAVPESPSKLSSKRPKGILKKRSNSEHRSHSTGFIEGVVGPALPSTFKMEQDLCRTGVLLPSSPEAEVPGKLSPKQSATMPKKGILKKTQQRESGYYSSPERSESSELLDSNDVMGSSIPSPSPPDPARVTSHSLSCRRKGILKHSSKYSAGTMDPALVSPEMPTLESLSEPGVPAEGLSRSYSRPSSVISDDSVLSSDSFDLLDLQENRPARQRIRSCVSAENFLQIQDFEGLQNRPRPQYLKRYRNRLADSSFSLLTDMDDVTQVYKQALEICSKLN
The conditions noted are these: at 0.1 µM.

Assay [13] addresses T4, NUAK family SNF1-like kinase 1 (Homo sapiens). Conditions: at 1 µM.
Assay [14] deals with T5, Serine/threonine-protein kinase BRSK1 (Homo sapiens) (UniProt Q8TDC3).
T5 sequence (whole entry): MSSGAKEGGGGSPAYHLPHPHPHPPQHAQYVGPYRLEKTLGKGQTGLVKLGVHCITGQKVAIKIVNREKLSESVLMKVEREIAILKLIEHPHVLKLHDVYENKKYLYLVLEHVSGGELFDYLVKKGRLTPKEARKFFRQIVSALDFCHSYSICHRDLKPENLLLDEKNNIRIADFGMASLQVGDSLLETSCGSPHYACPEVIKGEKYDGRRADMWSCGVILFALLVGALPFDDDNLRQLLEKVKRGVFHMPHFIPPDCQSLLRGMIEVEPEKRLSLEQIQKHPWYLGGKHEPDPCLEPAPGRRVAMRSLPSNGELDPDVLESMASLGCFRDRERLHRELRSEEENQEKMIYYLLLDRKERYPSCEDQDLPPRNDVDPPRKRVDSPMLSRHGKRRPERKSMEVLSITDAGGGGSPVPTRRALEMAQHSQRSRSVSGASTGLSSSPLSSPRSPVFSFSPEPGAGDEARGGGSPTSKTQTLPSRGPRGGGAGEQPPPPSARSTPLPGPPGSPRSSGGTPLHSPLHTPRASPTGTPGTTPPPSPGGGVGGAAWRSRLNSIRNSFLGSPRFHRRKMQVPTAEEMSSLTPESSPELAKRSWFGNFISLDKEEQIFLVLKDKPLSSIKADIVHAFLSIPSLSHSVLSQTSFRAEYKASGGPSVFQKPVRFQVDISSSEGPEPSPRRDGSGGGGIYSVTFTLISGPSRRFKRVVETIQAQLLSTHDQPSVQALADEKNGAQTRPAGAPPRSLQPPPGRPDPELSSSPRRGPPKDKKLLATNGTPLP
The conditions noted are these: at 0.1 µM.

Assay [15] addresses T5, Serine/threonine-protein kinase BRSK1 (Homo sapiens). Conditions: at 1 µM.
For assay [16], the target named is T6, Serine/threonine-protein kinase BRSK2 (Homo sapiens) (UniProt Q8IWQ3).
T6 sequence (whole entry): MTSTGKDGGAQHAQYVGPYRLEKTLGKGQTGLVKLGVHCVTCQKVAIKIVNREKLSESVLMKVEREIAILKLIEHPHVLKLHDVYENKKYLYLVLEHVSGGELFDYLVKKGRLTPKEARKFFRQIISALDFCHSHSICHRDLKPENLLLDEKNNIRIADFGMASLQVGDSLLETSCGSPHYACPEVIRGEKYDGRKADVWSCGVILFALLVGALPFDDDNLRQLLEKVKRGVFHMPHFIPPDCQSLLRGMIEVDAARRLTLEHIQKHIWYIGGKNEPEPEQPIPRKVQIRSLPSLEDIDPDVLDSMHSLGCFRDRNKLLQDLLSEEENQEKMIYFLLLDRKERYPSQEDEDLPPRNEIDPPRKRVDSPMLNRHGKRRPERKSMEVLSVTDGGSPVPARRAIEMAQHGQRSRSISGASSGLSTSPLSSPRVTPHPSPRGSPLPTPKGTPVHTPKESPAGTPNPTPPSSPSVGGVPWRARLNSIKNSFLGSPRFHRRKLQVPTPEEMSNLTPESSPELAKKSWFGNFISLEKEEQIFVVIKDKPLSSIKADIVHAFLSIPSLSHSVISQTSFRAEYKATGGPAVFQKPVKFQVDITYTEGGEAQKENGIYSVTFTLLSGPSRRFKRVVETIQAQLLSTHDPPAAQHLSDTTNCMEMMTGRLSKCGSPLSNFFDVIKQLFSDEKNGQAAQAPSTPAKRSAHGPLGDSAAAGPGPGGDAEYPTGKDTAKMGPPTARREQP
The conditions noted are these: at 0.1 µM.

In assay [17] the target is T6, Serine/threonine-protein kinase BRSK2 (Homo sapiens). The conditions noted are these: at 1 µM.
Assay [18] addresses Calcium/calmodulin-dependent protein kinase type 1D (Homo sapiens) (UniProt Q8IU85). Conditions: at 0.1 µM.
Assay [19] has the same target. Conditions: at 1 µM.
Assay [20] deals with Calcium/calmodulin-dependent protein kinase type II subunit alpha (Homo sapiens) (UniProt Q9UQM7). The conditions noted are these: at 0.1 µM.

The structures appear in SMILES notation.

Sequence of Calcium/calmodulin-dependent protein kinase type 1D (Homo sapiens) (Q8IU85 whole entry, looked up): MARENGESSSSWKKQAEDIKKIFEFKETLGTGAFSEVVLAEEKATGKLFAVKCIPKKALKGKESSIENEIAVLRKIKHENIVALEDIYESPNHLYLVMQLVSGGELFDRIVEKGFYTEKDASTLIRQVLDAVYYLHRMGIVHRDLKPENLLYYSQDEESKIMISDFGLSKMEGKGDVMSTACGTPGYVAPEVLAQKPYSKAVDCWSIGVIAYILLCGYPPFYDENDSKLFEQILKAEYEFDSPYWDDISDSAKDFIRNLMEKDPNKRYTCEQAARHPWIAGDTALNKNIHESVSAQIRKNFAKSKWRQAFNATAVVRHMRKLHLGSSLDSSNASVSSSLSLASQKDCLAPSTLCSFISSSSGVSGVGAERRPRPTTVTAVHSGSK
Sequence of Ribosomal protein S6 kinase alpha-6 (Homo sapiens) (Q9UK32 whole entry): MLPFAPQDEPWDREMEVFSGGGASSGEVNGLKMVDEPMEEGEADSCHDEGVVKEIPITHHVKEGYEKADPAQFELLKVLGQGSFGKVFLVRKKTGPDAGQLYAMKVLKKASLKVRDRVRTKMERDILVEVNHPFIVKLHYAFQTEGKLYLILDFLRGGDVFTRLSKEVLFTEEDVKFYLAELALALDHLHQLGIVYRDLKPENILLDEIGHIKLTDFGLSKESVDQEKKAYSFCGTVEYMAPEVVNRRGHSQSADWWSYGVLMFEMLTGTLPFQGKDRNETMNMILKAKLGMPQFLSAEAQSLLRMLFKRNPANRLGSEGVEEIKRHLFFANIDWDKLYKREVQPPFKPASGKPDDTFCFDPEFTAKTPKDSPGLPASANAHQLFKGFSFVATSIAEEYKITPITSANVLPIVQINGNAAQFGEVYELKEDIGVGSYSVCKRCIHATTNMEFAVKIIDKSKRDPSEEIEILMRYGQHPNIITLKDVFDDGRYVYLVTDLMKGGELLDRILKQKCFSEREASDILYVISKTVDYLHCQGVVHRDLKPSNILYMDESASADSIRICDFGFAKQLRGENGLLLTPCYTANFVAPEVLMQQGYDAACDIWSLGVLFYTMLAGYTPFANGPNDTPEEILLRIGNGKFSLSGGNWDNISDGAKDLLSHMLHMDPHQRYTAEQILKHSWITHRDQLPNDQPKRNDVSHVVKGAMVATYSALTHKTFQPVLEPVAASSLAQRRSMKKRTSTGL
Sequence of Calcium/calmodulin-dependent protein kinase type II subunit alpha (Homo sapiens) (Q9UQM7 whole entry): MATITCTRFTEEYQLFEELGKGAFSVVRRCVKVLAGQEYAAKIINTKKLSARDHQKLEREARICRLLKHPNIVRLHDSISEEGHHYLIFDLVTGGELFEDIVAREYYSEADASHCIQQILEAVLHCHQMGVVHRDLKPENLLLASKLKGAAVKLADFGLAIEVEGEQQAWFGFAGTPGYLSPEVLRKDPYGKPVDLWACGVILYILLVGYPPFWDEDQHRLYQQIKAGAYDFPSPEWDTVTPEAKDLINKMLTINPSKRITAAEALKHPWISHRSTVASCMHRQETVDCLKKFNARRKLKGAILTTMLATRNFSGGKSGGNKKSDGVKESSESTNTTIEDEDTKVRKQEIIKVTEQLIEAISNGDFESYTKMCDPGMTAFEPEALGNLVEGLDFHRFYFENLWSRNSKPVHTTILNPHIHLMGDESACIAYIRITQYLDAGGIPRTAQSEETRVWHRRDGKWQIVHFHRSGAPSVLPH
Sequence of 5'-AMP-activated protein kinase catalytic subunit alpha-2 (Homo sapiens) (P54646 whole entry, looked up): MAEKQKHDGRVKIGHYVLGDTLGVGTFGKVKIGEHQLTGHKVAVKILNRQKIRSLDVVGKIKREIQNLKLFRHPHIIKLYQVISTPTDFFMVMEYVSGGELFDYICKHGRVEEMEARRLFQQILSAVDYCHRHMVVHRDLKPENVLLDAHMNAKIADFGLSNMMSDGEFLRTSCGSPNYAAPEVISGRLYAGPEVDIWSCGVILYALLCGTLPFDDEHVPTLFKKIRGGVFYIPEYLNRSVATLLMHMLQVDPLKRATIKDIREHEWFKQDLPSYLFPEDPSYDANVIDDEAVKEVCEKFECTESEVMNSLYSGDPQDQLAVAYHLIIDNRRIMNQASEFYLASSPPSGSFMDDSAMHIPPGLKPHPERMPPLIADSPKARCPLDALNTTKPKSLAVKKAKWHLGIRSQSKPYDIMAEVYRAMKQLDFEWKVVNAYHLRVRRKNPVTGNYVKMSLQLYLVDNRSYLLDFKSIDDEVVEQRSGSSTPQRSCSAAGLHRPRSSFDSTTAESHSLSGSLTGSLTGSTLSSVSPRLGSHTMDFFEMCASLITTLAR
Sequence of 5'-AMP-activated protein kinase catalytic subunit alpha-1 (Homo sapiens) (Q13131 whole entry, looked up): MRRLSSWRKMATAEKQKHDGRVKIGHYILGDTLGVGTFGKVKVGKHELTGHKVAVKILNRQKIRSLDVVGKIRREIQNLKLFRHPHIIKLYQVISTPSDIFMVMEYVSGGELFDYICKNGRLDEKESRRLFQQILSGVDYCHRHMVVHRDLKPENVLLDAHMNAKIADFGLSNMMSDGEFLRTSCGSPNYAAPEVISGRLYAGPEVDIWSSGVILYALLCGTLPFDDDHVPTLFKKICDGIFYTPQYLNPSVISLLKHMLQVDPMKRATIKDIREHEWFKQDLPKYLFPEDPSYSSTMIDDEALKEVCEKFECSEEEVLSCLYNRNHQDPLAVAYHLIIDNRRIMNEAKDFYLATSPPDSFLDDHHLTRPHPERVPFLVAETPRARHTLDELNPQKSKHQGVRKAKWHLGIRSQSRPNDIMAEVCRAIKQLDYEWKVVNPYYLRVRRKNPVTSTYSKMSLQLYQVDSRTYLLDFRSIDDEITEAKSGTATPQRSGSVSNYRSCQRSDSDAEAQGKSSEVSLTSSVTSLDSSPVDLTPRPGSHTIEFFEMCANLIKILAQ

As to `Nc1ccc(C#Cc2cncnc2Nc2ccc(OCc3cccc(F)c3)c(Cl)c2)cc1`, the inhibition in assay [1] was determined as 0.51%; in assay [2], 1.87%; in assay [3], 2.62%; in [4], 4.82%; in assay [5], 3.04%; in [6] it was 2.22%. Further, the inhibition in [7] was 2.3%; in assay [8], 1.54%; in assay [9], 2.87%; in assay [10], -0.27%; in assay [11], 2.03%; in [12], 1.31%. Moreover, the inhibition is -1.87% in assay [13]; 1.62% in assay [14]; 0.9% in assay [15]; 1.82% in assay [16]; 1.94% in assay [17]; 0.26% in assay [18]. In addition, the results for the inhibition in assay [19] and in assay [20] were 0.65% and 1.19%, respectively.

As for `CS(=O)(=O)Nc1cccc(-c2ccc3c(NC(=O)C4CC4)n[nH]c3c2)c1`, the inhibition in [1] is 1.64%; in assay [2], 1.2%; in [3], 1.36%; in [4] it was 0.93%; in assay [5], -0.04%; in assay [6], 1.19%. Moreover, the inhibition in assay [7] was -0.96%; in assay [8] it was 1.97%; in assay [9], 1.56%; in [10], -0.32%; in assay [11], 6.02%; in assay [12], -0.11%. For the same molecule, the inhibition in assay [13] turned out to be 1.95%; in assay [14], 3.46%; in assay [15] it was 18.7%; in assay [16] it was 2.32%; in assay [17], 19.1%; in [18], 2.26%. For the same molecule, the inhibition in assay [19] was 1.87%; in [20] it was 7.84%.

On to `CN(C)C(=O)O[C@@H]1CN[C@@H](C#Cc2cc3ncnc(Nc4ccc(OCc5cccc(F)c5)c(Cl)c4)c3s2)C1`, for which the inhibition in assay [1] was 1.1%; in assay [2], 0.97%; in assay [3], 0.35%; in assay [4], -1.98%; in assay [5] it was 1.45%; in assay [6], -0.94%. Further, the inhibition in [7] is -0.47%; in assay [8], 1.21%; in assay [9], -0.92%; in assay [10], -1.56%; in [11] it was 3.03%; in [12] it was -0.32%. In addition, the inhibition came out at 0.15% in assay [13]; 1.77% in assay [14]; 1.18% in [15]; 1.4% in assay [16]; 1.44% in assay [17]; 1.61% in [18]. Besides, the inhibition came out at 1.9% in assay [19] and 1.78% in [20].

As a reminder, the inhibition is the relative decrease from the control value, in per cent.
